# Screening data as filed in PubChem.
# The list is not random: actives were taken first. Their share in the collection is about 9.3%.
# Rab9 prom act: activators of Rab9 promoter | Huh7 Rab9 promoter-luciferase reporter, luminescence, 24 h | Potency, µM (top dose mostly 9.22 µM), for inactives: top-dose activation, negative = inhibition, actives largely listed as activators | 2.8% of 320,000 active | AID 485297; also: % of control where 0% means no effect; nearly all actives have a fitted effect of over 60% in size
#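 Promoter activation is measured as luciferase luminescence in Huh7 cells stably transfected with a Rab9 promoter–luciferase construct, following 24 h compound exposure at 37 °C and 10 min reagent incubation at ambient temperature.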
# SMN2 splice enh: increases expression of the SMN2 splice variant; HEK293 SMN2-luciferase splicing reporter, luminescence, 30-36 h; Potency, µM (series often up to 46.1 µM), for inactives: at the top dose activity change, positive = activation, usual class: activators; 2.8% of 210,000 active; also: % of control where 0% means no effect; nearly all actives have a fitted effect of over 55% in size
#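 HEK293 cells carry an SMN2 […]–luciferase reporter in which exon 7 inclusion puts luciferase in frame. Cells were plated 10-12 h before compound addition, then incubated 30-36 h at 37C. ONE-Glo luminescence was read; sodium butyrate at 4.5 mM final served as control.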
# ELG1 genotox: genotoxicity induction in ELG1-luciferase HEK293T cells; Potency, µM (doses to about 46 µM), without a hit: at the top dose activity change, positive = activation, hits mostly activators; HEK293T ELG1-luciferase reporter, luminescence, 16 h; 1.3% of 330,000 active; also: % of control where 0% means no effect; nearly all actives have a fitted effect of over 60% in size
#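 16 hr compound incubation (37 °C, 5% CO2) of HEK293T cells carrying luciferase-tagged ELG1; luciferase then measured by ONE-Glo luminescence after 30 min at RT.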
# NPC1 prom act: activates the NPC1 promoter | Huh7 NPC1 promoter luciferase reporter, 24 h | Potency, µM (highest dose often 9.22 µM), for the others: at the highest dose activation, usual class: activators | 2.4% of 320,000 active | AID 485313; also: % of control where 0% means no effect; nearly all actives have a fitted effect of over 60% in size
#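 Huh7 reporter cells (NPC1 promoter driving luciferase) are dosed with compound for 24 h at 37 °C, 5% CO2; luciferase detection reagent is then added and luminescence measured after 10 min at ambient temperature.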
# ELG1 repair inh: ELG1-dependent DNA repair inhibition; 2.3% of 330,000 active; Potency, µM (series often up to 46.1 µM), inactives show top-dose activity change, negative = inhibition, hits mostly inhibitors; AID 504467; HEK293T ELG1-luciferase reporter, luminescence, 16 h; DNA damage induced by 5-fluorouridine; also: % is scaled to controls: 0 for no effect and ±100 for the full control effect; nearly all actives have a fitted effect of over 55% in size
#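 Cells (2,000 per well) received 5-fluorouridine plus test compound or DMSO and were incubated 16 hr at 37 °C, 5% CO2. Luciferase activity was read by luminescence 30 min after ONE-Glo addition; signal suppression marked inhibition of damage-induced ELG1 function.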
# FLuc counter: counter-screen for miR-21 project: firefly luciferase inhibitors or activators. 6.9% of 360,000 active. P08659. Potency, µM (doses to about 57.5 µM), for inactives: at the highest dose activity change, negative = inhibition, most hits filed as inhibitors. purified FLuc, Km substrates, luminescence inhibition. AID 588342;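 also: plate controls were vehicle for no effect and reference inhibitor for full effect; nearly all actives have a fitted effect of over 55% in size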
# Target sequence (P08659 whole entry, looked up): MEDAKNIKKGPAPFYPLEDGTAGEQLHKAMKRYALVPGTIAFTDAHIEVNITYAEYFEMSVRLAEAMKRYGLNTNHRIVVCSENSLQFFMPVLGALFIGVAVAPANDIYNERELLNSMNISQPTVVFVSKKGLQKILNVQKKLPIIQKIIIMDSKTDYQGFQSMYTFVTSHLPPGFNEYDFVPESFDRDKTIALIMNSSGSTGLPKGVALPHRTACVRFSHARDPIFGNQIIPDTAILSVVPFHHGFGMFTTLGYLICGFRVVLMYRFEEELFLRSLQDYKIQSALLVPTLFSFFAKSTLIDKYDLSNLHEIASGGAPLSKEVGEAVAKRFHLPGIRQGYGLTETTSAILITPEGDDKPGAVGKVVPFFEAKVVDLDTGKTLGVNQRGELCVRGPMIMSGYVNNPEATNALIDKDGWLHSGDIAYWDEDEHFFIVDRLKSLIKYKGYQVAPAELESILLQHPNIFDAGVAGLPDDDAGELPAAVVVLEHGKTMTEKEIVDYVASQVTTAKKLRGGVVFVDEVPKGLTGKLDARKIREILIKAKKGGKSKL
#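 Purified P. pyralis luciferase, 10 nM final, with Km-level 10 uM D-luciferin and 10 uM ATP in 50 mM Tris acetate pH 7.5, 10 mM Mg acetate, 0.01% Tween-20, 0.05% BSA; 6-point qHTS titration about 60 µM downward; luminescence read.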
# * hit, by the source's call; ? = inconclusive; . = not tested or not shown; [ ] = dose if it differs, or a comment. Calls follow the shape of the dose curve; as a rule, active = well fitted curve in the direction sought with a large enough effect; inconclusive = small, poorly fitted or top-dose-only effect, or another doubt; inactive = no such curve, though single readings can be large; an effect the other way counts as inactive or inconclusive. Potency is read from the fitted curve at half-maximal effect.
SMILES,Rab9 prom act,SMN2 splice enh,ELG1 genotox,NPC1 prom act,ELG1 repair inh,FLuc counter
COCCn1c(C)cc(C2=NNC(=Nc3ccccc3F)SC2)c1C,0%,-31%,?,?,?,0.54µM*
Cc1cc(C(=O)CSc2nc3ccccc3[nH]2)c(C)n1C,0.45µM*,3.2µM*,?,0.4µM*,?,3.4µM*
COc1ccc(-c2cc(-c3c(O)c(OC)c4occc4c3OC)[nH]n2)cc1OC,11%,-12%,-5%,3%,26µM*,17µM*
CC(=O)N(c1ccccc1C)S(=O)(=O)c1ccc(Cl)cc1,23%,9%,-6%,-3%,-19%,1%
CCN(CC(=O)Nc1c(F)cccc1F)C(=O)CCC(=O)c1ccc(C)cc1,-4%,.,15%,0%,?,-20%
COc1cc2c(cc1OC)C(c1cc3cccc(C)c3[nH]c1=O)N(C(=O)c1ccco1)CC2 (stereo unspecified),-3%,.,13%,-1%,-22%,-3%
COc1cccc(/C=N/N=C(\N)c2nonc2N)c1O,2.5µM*,?,18µM*,?,?,?
O=C1C2C3C=CC(CC3)C2C(=O)N1/N=C/c1ccc(O)c(O)c1 (stereo unspecified),-15%,?,13%,-15%,26%,?
CCOC(=O)c1sc(Nc2ccccc2)nc1C,4µM*,3%,16µM*,4µM*,?,15µM*
COc1ccc(C(=O)NC(=O)COC(=O)c2ccc(C)o2)cc1,1%,.,0%,-4%,19%,-3%
Cn1c(N)c(C(=O)COC(=O)C2=NNC(=O)CC2)c(=O)n(C)c1=O,-2%,.,-1%,-2%,6%,-1%
O=Nc1c(O)[nH]c2ccccc12.[Cu].[O-]/N=C1/C(=[OH+])Nc2ccccc21,.,-6%[9.22 µM],.,.,.,.
O=C(NC(=S)Nc1ccccc1C(=O)O)c1ccc2ccccc2c1,14%,.,2%,-1%,-26%,?
Cc1ccccc1NC(=O)CC(=O)c1ccccc1,?,.,11%,28%,?,?
C/C(NC(=O)c1cccc(F)c1)=C1/C(=O)C[C@@H]2[C@H]1C2(C)C,25%,6%,?,25%,?,11µM*
CCOC(=O)CNC(=O)c1cccnc1Oc1ccc(Cl)cc1,-7%,.,1%,3%,-7%,2%
Cc1ccc(NC(=O)CCNC(=O)Cn2ccc3ccccc3c2=O)cc1F,?,.,?,29%,26%,17µM*
COc1ccc(O)c(C(=O)c2cc(SCC(=O)O)c3nc4sc5c(c4c(=O)n3c2)CCCC5)c1,-3%,.,4%,2%,8%,6.7µM*
CC(C)CCNC(=O)CN(C(=O)CCC(=O)Nc1nccs1)c1ccc2c(c1)OCCO2,2%,.,21µM*,1%,?,?
CCOc1ccc2nc(NC(=O)c3cccnc3)sc2c1,0.89µM*,7.9µM*,?,1.6µM*,?,1.5µM*
COc1ccccc1Nc1nc(-c2c(C)nc3ncccn23)cs1,-26%,-17%,-2%,-22%,-18%,-13%
O=C(/C=C/c1ccco1)Nc1ccccc1N1CCCC1,14%,15%,-1%,11%,15%,-9%
CN=c1scc(-c2cccs2)n1/N=C/c1ccccc1O,-51%,-80%,-11%,-37%,5.2µM*,0.17µM*
Cc1onc(-c2ccccc2Cl)c1C(=O)Nc1ccc(OCC(=O)N2CCOCC2)cc1,1%,16%,0%,-5%,9.2µM*,4%
CCOC(=O)C1=C(C)NC2=C(C1c1ccc([N+](=O)[O-])cc1)S(=O)(=O)c1ccccc12 (stereo unspecified),0%,-14%,-18%,-2%,10µM*,3%
CC(=O)c1ccc(NC(=O)CCc2nnc3ccc(N4CCCC4)nn23)cc1,26%,.,?,25%,?,?
CCOC(=O)c1cc2c(=O)n3ccccc3nc2n(C(C)C)c1=NC(=O)c1c(-c2c(F)cccc2Cl)noc1C,-2%,-3%,-13%,-14%,5.8µM*,-4%
CCCc1cc(NCc2ccccn2)n2c(nc3ccccc32)c1C#N,-10%,-19%,-10%,-1%,?,11µM*
